Compounds with a hit are over-represented: about 1.9% of the library has one in this group of screens.
Rev-erbA mod = Rev-erb alpha (human) modulation; AID 1259318; Rev-erbα–FITC-DNA binding, fluorescence polarization, 90 min; activity, % at 10 µM; 370,000 tested, 0.79% active; P20393;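 active = activity above about 14%, limit read from the data; passing the limit was not always enough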;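 also: 0% = DMSO wells with 35 nM protein and 100% = DMSO wells with 750 nM protein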
Target sequence (P20393 whole entry, looked up): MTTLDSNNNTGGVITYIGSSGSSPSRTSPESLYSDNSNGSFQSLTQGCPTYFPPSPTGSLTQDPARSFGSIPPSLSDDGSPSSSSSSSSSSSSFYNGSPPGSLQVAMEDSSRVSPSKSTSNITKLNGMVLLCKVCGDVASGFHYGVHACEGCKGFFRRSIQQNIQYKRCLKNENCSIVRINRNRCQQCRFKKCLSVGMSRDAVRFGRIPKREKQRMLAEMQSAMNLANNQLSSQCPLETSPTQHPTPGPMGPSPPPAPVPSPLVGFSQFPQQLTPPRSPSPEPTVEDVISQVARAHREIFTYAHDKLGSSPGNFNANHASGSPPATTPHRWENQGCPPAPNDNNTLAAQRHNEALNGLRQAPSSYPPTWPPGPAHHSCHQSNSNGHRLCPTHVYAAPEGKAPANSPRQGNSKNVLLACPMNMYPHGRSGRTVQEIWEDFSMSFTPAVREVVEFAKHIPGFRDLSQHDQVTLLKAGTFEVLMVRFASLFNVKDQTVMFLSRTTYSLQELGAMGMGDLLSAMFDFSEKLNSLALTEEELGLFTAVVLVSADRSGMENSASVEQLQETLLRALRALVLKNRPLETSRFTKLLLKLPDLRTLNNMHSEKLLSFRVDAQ
aDG glyco up = increases alpha dystroglycan glycosylation; Pro5-aDG cells, alpha-DG glycosylation AlphaScreen (IIH6); 0% Pro5, 100% B10-LARGE cell signal; activation, % at 10 µM; 360,000 tested, 0.22% active;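 active = activation of at least 8% versus controls, or a plate z-score of at least 8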;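 also: Pro5 are CHO cells carrying HIG-tagged alpha-DG that lacks glycosylation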
PG9 binder = PG9 antibody binding by small molecule; TR-FRET gp120-PG9 antibody binding; inhibition, % at 6.7 µM; 360,000 tested, 0.43% active; AID 624416; in the data active = inhibition above about 8.5%
ZTA counter = counter-screen for EBNA-1 inhibitors: inhibitors of Epstein-Barr virus ZTA; ZTA-DNA binding, fluorescence polarization; P03206; inhibition, % at 11 µM; AID 2234; 320,000 tested, 0.15% active; in the data active = inhibition above about 33%
EBNA-1 inh = blocks EBNA-1 binding to DNA. EBNA-1 DNA binding, fluorescence polarization. inhibition, % at 14.8 µM. 300,000 tested, 0.34% active; in the data active = inhibition above about 28%
NCF1 inh = inhibitors of human p47phox binding; P14598; p47phox/p22phox peptide binding, fluorescence polarization, 2 h; inhibition, % at 24.7 µM; 220,000 tested, 0.53% active;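 active = inhibition above about 30%, limit read from the data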;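 also: 0% = p47phox with labelled peptide and 100% = labelled peptide alone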
Rev-erbA confirm = confirmation of modulators of human Rev-erb alpha DNA binding; shares compounds with Rev-erbA mod; Rev-erb alpha FITC-DNA binding, fluorescence polarization, 90 min; activation, % at 25 µM; 3,000 tested, 61% active;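 active = activation at or above a set limit, or at least 3 SD above the negative control mean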;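 also: 0% = 35 nM protein with DMSO and 100% = 750 nM protein high control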
RORg DNA counter = counter-screen for Rev-erb alpha modulators: RORgamma DNA binding | shares compounds with Rev-erbA mod | AID 1259320 | purified RORgamma protein-FITC-DNA binding, fluorescence polarization | IC50, µM | 910 tested, 8% active;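 active = Compounds whose fitted half-maximal concentration for disrupting protein-DNA binding is below 10 micromolar; the record names Rev-erb in its text, so the target is in doubt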
Active calls of the source: *; i = inactive; · = not tested or not shown.

SMILES	Rev-erbA mod	aDG glyco up	PG9 binder	ZTA counter	EBNA-1 inh	NCF1 inh	Rev-erbA confirm	others
CC(C)=CCC[C@@]1(C(=O)O)[C@H]2CC=C(CO)[C@@H]1CC/C(C)=C/CC/C(C)=C/C2	-5.4	·	·	·	·	·	·
O=S(=O)(O)OC[C@H]1O[C@@](COS(=O)(=O)O)(O[C@H]2O[C@H](COS(=O)(=O)O)[C@@H](OS(=O)(=O)O)[C@H](OS(=O)(=O)O)[C@H]2OS(=O)(=O)O)[C@@H](OS(=O)(=O)O)[C@@H]1OS(=O)(=O)O	-3.0	·	·	·	·	·	·
Cc1cc(NC(=O)CSc2nc3cc(C)c(C)cc3cc2C)no1	85.4*	0.0	-2.1	-2.9	-6.7	·	47.8*	RORg DNA counter=>40
Cc1ccnc(NC(=O)c2cc(-c3ccc(Cl)s3)nc3ccccc23)c1	24.4*	-0.2	-3.5	-9.7	16.7	·	-6.0
Cc1cc(=O)oc(C)c1C(=O)OCC(=O)c1ccc(Br)cc1	-2.5	0.5	-2.0	31.3	-4.0	10.5	·
N=C1C(c2nc3ccccc3s2)=C(O)CN1C1CCCCC1	19.7*	-0.2	-2.2	-2.5	1.9	1.2	10.5
COC(=O)c1cc(NC(=O)c2ccccc2)c(=O)oc1/C=C/Nc1ccc(Oc2ccccc2)cc1	33.0*	-0.3	-0.5	·	·	-231.7	6.2
CCc1nc2oc3ccc(C)cc3c(=O)c2cc1C(=O)OC	30.2*	-0.1	-1.6	·	·	·	27.0*
COP(=O)(O)C(COCCC(CC(C)C)NC(=O)OCc1ccccc1[N+](=O)[O-])NC(=O)OCc1ccccc1 (stereo not given)	6.0	·	·	·	·	·	·
CCOC(=O)Cn1c(-c2nonc2NC(=O)c2ccccc2F)nc2ccccc21	27.0*	-0.4	-0.2	3.5	-17.2	-64.9	14.9
Cc1ccc(-c2nc3c(c(=O)c4ccccc4n3C)c(=O)n2-c2ccc(F)cc2)cc1	69.2*	0.1	-1.3	2.5	-15.1	-7.9	43.2*	RORg DNA counter=2.66*
CCOC(=O)N1CCc2c(sc3ncn(C)c(=O)c23)C1	1.2	-0.1	-1.3	-1.8	-7.8	-11.0	·
FC(F)(F)c1cc(-c2ccccn2)nc2cc(-c3ccccc3)nn12	45.5*	0.0	-0.1	-7.2	-8.2	-8.5	23.6*
CC(C)CSc1ncccc1-c1nc2ccccc2[nH]1	16.8*	·	·	·	·	·	11.3*
C#CCOCCOCCOCCNc1nc(N2CCOCC2)nc(N2CCN(C(=O)CCCCCCCCCCNC(=O)[C@@H]([C@H](C)CC)n3cc(CCCCCN)nn3)CC2)n1	-1.6	-0.2	3.0	1.7	-3.4	·	·
O=C(CSc1nnc(-c2cccnc2)n1-c1ccccc1)Nc1cccc2ccccc12	-5.5	·	·	·	·	·	·
COc1ccc(Cn2cc(CN3[C@@H](CC(C)C)COc4ccc(Cl)cc4S3(=O)=O)nn2)cc1	0.9	·	·	·	·	·	·
Cc1cccc(N2CCN(c3ccc4cc(S(=O)(=O)N5CCCCC5)ccc4n3)CC2)c1C	101.3*	1.4	-0.9	16.1	11.2	·	49.6*	RORg DNA counter=>40
COc1ccccc1C(=O)NC1CCCCN(Cc2cccc(F)c2)C1=O (stereo not given)	-10.9	·	·	·	·	·	·
Cn1c(Cc2cccs2)nnc1SCC(=O)Nc1ccc2cn[nH]c2c1	2.6	·	·	·	·	·	·
COC(=O)c1ccc(Cn2ccc3ccc(-c4ccc5ccn(C(=O)c6ccccc6C)c5c4)cc32)cc1	30.2*	·	·	·	·	·	42.1*	RORg DNA counter=>40
COc1cccc(-n2c([S-])c(C(=O)Nc3ccc(S(=O)(=O)N4CCOCC4)cc3)[n+]3cc(C(N)=O)ccc23)c1	61.8*	-0.2	-1.6	15.9	19.0	-73.1	62.6*	RORg DNA counter=i
COc1nc(-c2ccccc2)ccc1-c1noc(-c2cccnc2)n1	34.5*	-0.1	-2.0	11.2	8.9	4.7	5.4
Brc1ccc(-c2nc3ccc(Br)cn3c2Cc2ccccc2)cc1	26.0*	0.3	7.0	·	·	·	15.7*
C=COC(=O)c1sc2nc(C)cc(C)c2c1N	24.3*	0.0	0.5	9.3	0.3	-5.7	13.2
SMILES	Rev-erbA mod	aDG glyco up	PG9 binder	ZTA counter	EBNA-1 inh	NCF1 inh	Rev-erbA confirm	others
CCCc1cc(=O)oc2cc(C)cc(OC(C)C(=O)NCc3cccnc3)c12 (stereo not given)	1.6	-0.4	-1.7	-6.1	-1.6	·	·
Clc1ccc(-c2nn3c(-c4ccccc4)nnc3s2)cc1	23.9*	0.2	3.1	3.6	14.7	-8.7	15.0
COc1nc(-c2ccc(C)cc2)ccc1-c1noc(-c2ccco2)n1	0.1	0.0	0.6	11.0	0.5	·	·
CC(C)CCNC(=O)c1ccc(Cn2c(=S)[nH]c3ccccc3c2=O)cc1	28.9*	0.2	4.0	6.5	9.1	·	26.0*
CCSc1nc2ccc(OC)cc2cc1C#N	13.5	1.3	0.0	-17.0	9.3	6.4	·
COc1ccc2[nH]c(C(=O)Nc3ccc(C)c(F)c3)cc2c1	48.8*	0.1	-0.3	5.0	-4.8	-4.6	43.6*	RORg DNA counter=1.48*
O=C(NCCO)[C@H](Cc1ccccc1)NC1(C(=O)NCCc2c[nH]c3ccccc23)CCCCC1	-5.8	·	·	·	·	·	·
CC12CCC(=O)N1C(C(=O)Nc1cc(C(F)(F)F)ccc1N1CCCCC1)CS2 (stereo not given)	15.4*	-0.1	1.6	3.9	2.0	·	13.8
COc1cc2c(c(OC)c1OC)[C@@]1(c3ccccc3)CCCCC[C@H]1[C@@H]2NC(=O)C(F)(F)F	13.1*	·	-2.4	·	·	·	5.7
N#Cc1cc2ccccc2nc1SCc1ccccn1	-4.5	0.1	-0.9	4.3	-17.6	-9.5	·
COc1cc2c(cc1OC)[C@@]1(c3ccccc3)CCCC[C@H]1[C@@H]2NC(=O)C(F)(F)F	-3.9	·	-0.2	·	·	·	·
C=C(C)CSc1nc(N)c2c(C)c(C)sc2n1	26.0*	-0.2	1.4	-17.1	5.6	-4.4	26.4*
O=S(=O)(c1ccccc1F)N1CCC(c2nc3ccccc3o2)CC1	-0.5	·	·	·	·	·	·
COC(=O)[C@]12C[C@H](CC(=O)NCCc3ccccc3OC)C(=O)N(Cc3cccc4ccccc34)C1=C[C@H](C(C)(C)C)O[C@@H]2C	6.3	·	·	·	·	·	·
CCc1ccc([C@@H]2C[C@H]3CN(Cc4ccccc4OC)C(=O)[C@]34CCCN24)cc1	52.7*	0.3	-2.3	-0.4	5.6	-19.4	3.3
CN(Cc1ccccc1)Cc1nc2c(c(=O)n(C)c(=O)n2C)n1Cc1ccccc1Cl	30.7*	0.1	1.4	7.1	9.1	-5.3	49.6*
COC(=O)Cn1c(=NC(=O)c2ccc(S(=O)(=O)N3CCc4ccccc4C3)cc2)sc2cc(OC)ccc21	39.5*	0.5	6.5	9.6	-6.1	-9.3	2.2
CCSc1ccc([C@@H]2[C@@H]3C(=O)N(CC)C(=O)[C@@H]3[C@]3(C(=O)OC)CCCCN23)cc1	3.2	0.0	-1.4	3.2	-2.9	·	·
C#Cc1cccc(OC[C@@H](O)CN2CCC(C(O)(c3ccccc3)c3ccccc3)CC2)c1	-1.1	·	·	·	·	·	·
